From the supplement of paper PMC10849652
About 7,900 targets were measured; listed, in parts, are those with a hit and a random draw of the rest. About 0.6% of all pairs of compound and target were hits. A number with no mark means an inactive call.

How the values were obtained:
Assay in all cases: log2 fold change, soluble protein after heating vs DMSO (PISA); higher = thermal stabilisation; K562 cells, 10 uM, 30 min; active = over 0.2 and 3.5 SD of the protein, either way, in both replicates (recomputed)
[1] = compound: CC1=C(C=C(C=C1)NC(=O)C2=CC(=CC=C2)C(C)(C)C#N)NC3=CC4=C(C=C3)N=CN(C4=O)C
Procedure, shortened: (§1)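 Values are thermal stability changes relative to control samples and are taken from duplicates. They are stated as log2 fold changes. Before quantification by TMTpro 16plex LC-MS/MS with equalised channel sums, K562 cells at 2×10^6 cells/mL were treated with 10 μM compound for 30 min, heated in aliquots for 3 min across 48°C-58°C, pooled, extracted in PBS with 0.5% NP-40 at 4°C, and centrifuged at 21,000xg for 90 min to give the soluble supernatant.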

[2] = compound: CC1=C(C=C(C=C1)NC(=O)C2=CC(=CC=C2)N(C)C)NC(=O)C3=CC=C(C=C3)O
Procedure, shortened: as §1

[3] = compound: CC1=CC=C(C=C1)SC2=C3C=C(SC3=CN=C2)C(=O)N
Procedure, shortened: as §1

[4] = compound: CC1=NC(=CC=C1)C2=C(N=C(N2)C(C)(C)C)C3=CC4=NC=CN=C4C=C3
Procedure, shortened: as §1

[5] = compound: CCCCN(Cc1ccc(C(=O)NO)cc1)C(=O)Nc1ccccc1 [Nexturastat A]
Procedure, shortened: as §1

[6] = compound: CCCS(=O)(=O)Nc1ccc(F)c(C(=O)c2c[nH]c3ncc(-c4ccc(Cl)cc4)cc23)c1F [vemurafenib]
Procedure, shortened: as §1

[7] = compound: CCCS(=O)(=O)Nc1ccc(F)c(C(=O)c2c[nH]c3ncc(Cl)cc23)c1F
Procedure, shortened: as §1

[8] = compound: CCCc1cc(C)[nH]c(=O)c1CNC(=O)c1cc(-c2ccnc(N3CCN(C)CC3)c2)cc2c1cnn2C(C)C
Procedure, shortened: as §1

[9] = compound: CCN(CC)Cc1ccc2cc(COC(=O)Nc3ccc(C(=O)NO)cc3)ccc2c1 [givinostat]
Procedure, shortened: as §1

[10] = compound: CCN(CCCOc1ccc2c(Nc3cc(CC(=O)Nc4cccc(F)c4)[nH]n3)ncnc2c1)CCOP(=O)(O)O [barasertib]
Procedure, shortened: as §1

[11] = compound: CC[C@@H]1C(=O)N(C)c2cnc(Nc3ccc(C(=O)NC4CCN(C)CC4)cc3OC)nc2N1C1CCCC1
Procedure, shortened: as §1

[12] = compound: CC[C@@H]1C(=O)N(C)c2cnc(Nc3ccc(C(=O)N[C@H]4CC[C@H](N5CCN(CC6CC6)CC5)CC4)cc3OC)nc2N1C(C)C [volasertib]
Procedure, shortened: as §1

[13] = compound: CC[C@H](C)N1C=C(C2=C(C=C(C=C21)C3=CN=C(C=C3)N4CCNCC4)C(=O)NCC5=C(C=C(NC5=O)C)C)C
Procedure, shortened: as §1

[14] = compound: CC[C@H](C)[C@@H](C(=O)N[C@@H]([C@@H](C)O)C(=O)N[C@@H](CC(C)C)C(=O)[C@]1(CO1)C)NC(=O)[C@H]([C@@H](C)CC)N(C)C(=O)C [epoxomicin]
Procedure, shortened: as §1

[15] = compound: CCn1c(C(=O)N(C2CC2)C2CC2)cc2c3c(ncn3C)c(Nc3cc(C)n(C)n3)nc21
Procedure, shortened: as §1

[16] = compound: CCn1cc(-c2ccnc3[nH]c(-c4cccc(CN(C)C)c4)cc23)c(-c2ccc(NC(=O)N(C)C)cc2)n1
Procedure, shortened: as §1

[17] = compound: CN(C)CC(=O)Nc1ccc2[nH]c(=O)c3ccccc3c2c1
Procedure, shortened: as §1

[18] = compound: CN(CCOC1=CC=C(C=C1)C[C@H]2C(=O)NC(=O)S2)C3=CC=CC=N3 (racemic) [rosiglitazone]
Procedure, shortened: as §1

[19] = compound: CN1C2=C(C3=C1C(=O)N(N=C3)CC4=CC(=CC=C4)N)SC(=C2)S(=O)C
Procedure, shortened: as §1

[20] = compound: CN1CCC(CNc2ccc3ncc(-c4cccc(OC(F)(F)F)c4)n3n2)CC1
Procedure, shortened: as §1

Chain of UniProt Q96GQ5 (Q96GQ5 whole entry, looked up): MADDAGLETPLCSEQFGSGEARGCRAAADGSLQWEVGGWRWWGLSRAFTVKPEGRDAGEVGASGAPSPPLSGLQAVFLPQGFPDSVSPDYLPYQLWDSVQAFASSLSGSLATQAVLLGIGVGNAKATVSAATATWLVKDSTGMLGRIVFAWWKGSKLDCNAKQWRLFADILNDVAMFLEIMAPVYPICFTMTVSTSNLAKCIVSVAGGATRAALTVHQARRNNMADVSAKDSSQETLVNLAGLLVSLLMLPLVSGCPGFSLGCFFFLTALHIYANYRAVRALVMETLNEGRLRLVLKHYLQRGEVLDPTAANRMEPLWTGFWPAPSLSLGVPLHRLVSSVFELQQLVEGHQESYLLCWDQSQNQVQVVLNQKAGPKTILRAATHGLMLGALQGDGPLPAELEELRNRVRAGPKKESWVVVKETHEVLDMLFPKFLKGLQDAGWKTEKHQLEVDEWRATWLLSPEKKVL
Chain of UniProt P61024 (P61024 whole entry, looked up): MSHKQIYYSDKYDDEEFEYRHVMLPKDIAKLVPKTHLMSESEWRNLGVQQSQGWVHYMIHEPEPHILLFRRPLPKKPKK
Chain of UniProt Q9NZN8 (Q9NZN8 whole entry, looked up): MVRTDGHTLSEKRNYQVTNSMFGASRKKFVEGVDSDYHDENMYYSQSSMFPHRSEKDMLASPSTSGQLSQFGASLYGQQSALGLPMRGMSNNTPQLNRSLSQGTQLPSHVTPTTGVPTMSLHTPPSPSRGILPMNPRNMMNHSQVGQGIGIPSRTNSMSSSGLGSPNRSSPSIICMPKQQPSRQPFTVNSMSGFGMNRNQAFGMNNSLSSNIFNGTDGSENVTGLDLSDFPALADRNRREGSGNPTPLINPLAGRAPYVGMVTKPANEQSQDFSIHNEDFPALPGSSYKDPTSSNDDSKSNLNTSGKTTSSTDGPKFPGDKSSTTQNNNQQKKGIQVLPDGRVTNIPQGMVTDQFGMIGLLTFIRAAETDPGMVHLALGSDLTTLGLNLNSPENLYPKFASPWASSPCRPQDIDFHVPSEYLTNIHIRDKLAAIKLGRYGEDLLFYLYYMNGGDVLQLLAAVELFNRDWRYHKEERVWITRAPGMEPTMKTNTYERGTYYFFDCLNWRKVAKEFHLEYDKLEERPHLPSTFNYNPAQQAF
Chain of UniProt P06493 (P06493 whole entry, looked up): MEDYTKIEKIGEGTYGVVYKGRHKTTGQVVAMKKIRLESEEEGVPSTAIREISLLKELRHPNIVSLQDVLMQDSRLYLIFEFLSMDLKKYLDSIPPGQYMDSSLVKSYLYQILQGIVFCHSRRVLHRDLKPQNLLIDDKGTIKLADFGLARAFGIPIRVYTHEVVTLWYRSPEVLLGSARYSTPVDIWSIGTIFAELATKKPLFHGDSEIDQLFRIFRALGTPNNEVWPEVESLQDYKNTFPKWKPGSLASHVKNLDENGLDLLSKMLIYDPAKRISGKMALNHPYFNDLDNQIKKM
Chain of UniProt P86791 (P86791 whole entry, looked up): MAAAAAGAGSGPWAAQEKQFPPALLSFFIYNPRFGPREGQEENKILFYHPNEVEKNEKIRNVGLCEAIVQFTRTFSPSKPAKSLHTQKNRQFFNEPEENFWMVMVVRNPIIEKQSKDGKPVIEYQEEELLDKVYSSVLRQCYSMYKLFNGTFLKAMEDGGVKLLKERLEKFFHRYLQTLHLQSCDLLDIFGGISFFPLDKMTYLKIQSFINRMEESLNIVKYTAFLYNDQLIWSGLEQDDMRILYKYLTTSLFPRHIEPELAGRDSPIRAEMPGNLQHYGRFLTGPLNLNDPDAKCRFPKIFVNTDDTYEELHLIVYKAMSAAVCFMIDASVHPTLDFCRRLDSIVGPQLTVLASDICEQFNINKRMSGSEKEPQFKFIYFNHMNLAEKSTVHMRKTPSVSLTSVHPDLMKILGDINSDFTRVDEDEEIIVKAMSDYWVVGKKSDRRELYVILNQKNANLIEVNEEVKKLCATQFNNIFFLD
Chain of UniProt Q96RR4 (Q96RR4 whole entry, looked up): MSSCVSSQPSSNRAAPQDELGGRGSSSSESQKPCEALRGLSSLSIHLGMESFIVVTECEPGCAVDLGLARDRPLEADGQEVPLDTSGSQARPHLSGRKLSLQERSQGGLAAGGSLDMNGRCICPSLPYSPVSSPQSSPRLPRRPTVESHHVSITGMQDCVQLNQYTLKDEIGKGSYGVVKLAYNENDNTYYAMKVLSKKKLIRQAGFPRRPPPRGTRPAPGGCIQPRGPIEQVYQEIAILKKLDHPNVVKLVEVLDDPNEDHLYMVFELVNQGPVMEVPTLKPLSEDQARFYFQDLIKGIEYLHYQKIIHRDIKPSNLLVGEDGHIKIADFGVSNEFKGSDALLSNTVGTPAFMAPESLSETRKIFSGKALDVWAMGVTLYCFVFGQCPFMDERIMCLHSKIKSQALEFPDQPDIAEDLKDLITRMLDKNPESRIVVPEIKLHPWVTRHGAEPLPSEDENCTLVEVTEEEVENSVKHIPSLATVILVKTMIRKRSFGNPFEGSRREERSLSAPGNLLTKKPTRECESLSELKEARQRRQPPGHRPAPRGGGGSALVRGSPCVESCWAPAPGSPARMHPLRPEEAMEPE
Chain of UniProt P21127 (P21127 whole entry, looked up): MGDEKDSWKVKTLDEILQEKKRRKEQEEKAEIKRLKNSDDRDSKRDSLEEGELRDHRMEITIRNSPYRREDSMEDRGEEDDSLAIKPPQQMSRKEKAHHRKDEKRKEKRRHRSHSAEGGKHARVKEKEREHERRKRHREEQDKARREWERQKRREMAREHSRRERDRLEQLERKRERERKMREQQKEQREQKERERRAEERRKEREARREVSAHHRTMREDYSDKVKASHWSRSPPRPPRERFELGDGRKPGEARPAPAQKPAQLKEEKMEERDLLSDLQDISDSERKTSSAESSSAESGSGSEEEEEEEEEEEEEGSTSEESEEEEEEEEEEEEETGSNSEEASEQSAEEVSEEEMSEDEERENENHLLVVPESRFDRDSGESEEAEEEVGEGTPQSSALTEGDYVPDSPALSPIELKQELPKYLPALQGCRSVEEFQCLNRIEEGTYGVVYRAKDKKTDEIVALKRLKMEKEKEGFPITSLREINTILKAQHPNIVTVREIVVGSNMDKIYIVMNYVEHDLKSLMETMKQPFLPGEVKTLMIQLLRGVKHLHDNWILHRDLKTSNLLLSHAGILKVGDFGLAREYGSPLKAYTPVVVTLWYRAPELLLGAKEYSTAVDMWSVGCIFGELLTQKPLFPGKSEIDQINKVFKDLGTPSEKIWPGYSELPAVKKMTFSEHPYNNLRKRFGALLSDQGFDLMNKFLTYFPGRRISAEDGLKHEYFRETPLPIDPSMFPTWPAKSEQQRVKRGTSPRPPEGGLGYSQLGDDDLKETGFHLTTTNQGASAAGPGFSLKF
Chain of UniProt P55060 (P55060 whole entry, looked up): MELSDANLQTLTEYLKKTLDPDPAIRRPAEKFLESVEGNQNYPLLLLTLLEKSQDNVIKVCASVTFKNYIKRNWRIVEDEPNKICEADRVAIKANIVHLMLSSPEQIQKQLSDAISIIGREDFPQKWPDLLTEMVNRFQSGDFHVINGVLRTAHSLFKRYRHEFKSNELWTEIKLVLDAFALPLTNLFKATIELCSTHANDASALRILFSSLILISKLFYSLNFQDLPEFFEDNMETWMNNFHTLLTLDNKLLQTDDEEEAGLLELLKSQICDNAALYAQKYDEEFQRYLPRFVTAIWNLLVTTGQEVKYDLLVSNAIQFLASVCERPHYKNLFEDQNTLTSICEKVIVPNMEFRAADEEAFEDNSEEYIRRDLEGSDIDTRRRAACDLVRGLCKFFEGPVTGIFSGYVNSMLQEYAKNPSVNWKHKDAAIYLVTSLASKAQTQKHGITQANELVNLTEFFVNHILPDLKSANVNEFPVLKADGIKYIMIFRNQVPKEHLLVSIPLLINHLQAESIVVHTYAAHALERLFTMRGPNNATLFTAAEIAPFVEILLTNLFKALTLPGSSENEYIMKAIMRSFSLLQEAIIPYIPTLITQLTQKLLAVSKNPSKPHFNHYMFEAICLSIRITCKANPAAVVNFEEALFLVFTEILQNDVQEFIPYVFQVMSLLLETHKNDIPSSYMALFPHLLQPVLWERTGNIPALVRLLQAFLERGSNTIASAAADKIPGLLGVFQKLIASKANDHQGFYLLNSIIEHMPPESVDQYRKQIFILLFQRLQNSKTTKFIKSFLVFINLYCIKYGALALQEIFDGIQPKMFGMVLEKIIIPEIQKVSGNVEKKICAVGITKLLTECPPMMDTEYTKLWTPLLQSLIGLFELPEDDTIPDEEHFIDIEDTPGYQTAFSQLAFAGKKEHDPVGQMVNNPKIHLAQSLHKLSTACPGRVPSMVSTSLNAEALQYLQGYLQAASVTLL
Chain of UniProt P33240 (P33240 whole entry, looked up): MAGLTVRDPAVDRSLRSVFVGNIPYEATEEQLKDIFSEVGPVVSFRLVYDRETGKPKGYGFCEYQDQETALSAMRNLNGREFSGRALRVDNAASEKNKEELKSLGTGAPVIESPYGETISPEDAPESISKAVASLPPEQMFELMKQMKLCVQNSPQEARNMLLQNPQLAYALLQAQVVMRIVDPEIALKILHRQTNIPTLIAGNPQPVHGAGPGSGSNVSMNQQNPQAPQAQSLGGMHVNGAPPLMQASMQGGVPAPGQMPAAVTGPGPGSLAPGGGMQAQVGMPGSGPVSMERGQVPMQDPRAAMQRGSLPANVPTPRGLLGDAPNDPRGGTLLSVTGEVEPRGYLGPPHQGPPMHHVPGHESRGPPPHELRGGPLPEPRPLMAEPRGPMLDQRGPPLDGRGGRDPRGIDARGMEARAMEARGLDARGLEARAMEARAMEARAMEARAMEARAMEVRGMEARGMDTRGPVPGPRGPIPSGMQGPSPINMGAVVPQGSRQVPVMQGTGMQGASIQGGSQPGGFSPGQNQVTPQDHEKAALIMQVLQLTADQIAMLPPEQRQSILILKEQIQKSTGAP

Target | log2 fold change [1] | log2 fold change [2] | log2 fold change [3] | log2 fold change [4] | log2 fold change [5] | log2 fold change [6] | log2 fold change [7] | log2 fold change [8] | log2 fold change [9] | log2 fold change [10] | log2 fold change [11] | log2 fold change [12] | log2 fold change [13] | log2 fold change [14] | log2 fold change [15] | log2 fold change [16] | log2 fold change [17] | log2 fold change [18] | log2 fold change [19] | log2 fold change [20]
CDK1 (UniProt P06493) | 0.017 | -0.017 | 0.004 | 0.036 | -0.015 | 0.029 | 0.02 | 0.001 | 0.048 | 0.001 | -0.03 | -0.05 | 0.017 | 0.055 | -0.002 | 0 | 0.03 | 0.032 | 0.005 | -0.108
CA8 (UniProt P35219) | -0.024 | -0.081 | 0.041 | 0.006 | -0.058 | 0.004 | 0.02 | -0.002 | 0.077 | 0.034 | -0.055 | -0.329 (active) | 0.038 | 0.01 | -0.035 | -0.093 | -0.002 | 0.044 | -0.099 | -0.127
C9orf64 (UniProt Q5T6V5) | 0.014 | -0.014 | 0.029 | 0.001 | 0.029 | -0.032 | 0.079 | -0.036 | 0.064 | 0.08 | -0.066 | -0.309 | 0.103 | -0.004 | -0.094 | -0.149 | 0.075 | 0.119 | -0.007 | -0.396 (active)
CCZ1 (UniProt P86791) | -0.005 | -0.029 | 0.014 | 0.035 | 0.009 | 0.024 | 0.011 | -0.029 | 0.028 | -0.011 | -0.199 | -0.113 | -0.005 | 0.013 | -0.011 | 0.028 | -0.002 | 0.025 | -0.002 | -0.256 (active)
CSE1L (UniProt P55060) | 0.021 | -0.006 | 0.068 | 0.083 | -0.068 | 0.029 | 0.063 | 0.009 | 0.004 | 0.042 | -0.209 (active) | -0.403 (active) | 0.047 | 0.03 | 0.002 | -0.068 | 0.008 | 0.047 | -0.095 | -0.181
C16orf58 (UniProt Q96GQ5) | -0.04 | 0.001 | 0.021 | 0.003 | -0.049 | -0.007 | 0.005 | -0.075 | -0.012 | -0.011 | -0.055 | -0.013 | -0.005 | 0.029 | 0.015 | -0.018 | 0.006 | 0.039 | -0.037 | -0.086
CSTF2 (UniProt P33240) | -0.081 | 0 | 0.002 | -0.05 | 0.026 | 0.016 | -0.053 | 0.004 | -0.014 | -0.042 | 0.06 | 0.233 (active) | -0.024 | -0.077 | 0.011 | 0.041 | -0.048 | 0.01 | -0.085 | -0.004
CKS1B (UniProt P61024) | -0.043 | -0.094 | -0.121 | 0.036 | -0.005 | 0.056 | -0.17 | -0.38 | -0.034 | 0.029 | -0.028 | 0.068 | 0.094 | 0.014 | 0.025 | 0.041 | -0.024 | -0.002 | 0.022 | -0.006
CNOT2 (UniProt Q9NZN8) | -0.075 | 0.136 | -0.027 | 0.008 | 0.017 | -0.03 | 0.006 | -0.018 | 0.059 | 0.01 | -0.035 | -0.168 | 0.021 | -0.034 | -0.05 | 0.085 | 0.015 | 0.007 | 0.062 | -0.027
CDK13 (UniProt Q14004) | 0.045 | 0.027 | -0.047 | 0.056 | -0.212 | -0.056 | -0.037 | -0.011 | -0.021 | -0.029 | 0.025 | 0.09 | 0.034 | -0.032 | 0.087 | 0.018 | 0.004 | -0.002 | 0.233 | -0.047
CA1 (UniProt P00915) | -0.028 | -0.008 | 0.03 | 0.014 | -0.051 | 0.048 | 0.016 | -0.039 | -0.021 | 0.008 | 0 | -0.02 | 0.01 | 0.016 | 0.003 | 0.042 | -0.002 | 0.045 | -0.034 | 0.134
CLPX (UniProt O76031) | 0.022 | -0.013 | -0.008 | 0.012 | 0 | -0.011 | -0.013 | -0.002 | 0.02 | -0.013 | 0.039 | 0.192 | -0.06 | -0.019 | -0.03 | -0.022 | 0.026 | -0.009 | -0.01 | 0.072
CAVIN1 (UniProt Q6NZI2) | 0.024 | -0.066 | -0.051 | -0.027 | 0.186 | -0.068 | -0.047 | 0.073 | 0.041 | -0.058 | 0.072 | 0.182 | -0.007 | -0.125 | 0.013 | 0.085 | -0.06 | -0.037 | 0.124 | -0.074
CASTOR2 (UniProt A6NHX0) | -0.015 | -0.01 | 0.037 | 0.033 | -0.085 | 0.046 | -0.465 (active) | -0.021 | 0.041 | 0.01 | 0.025 | 0.254 | -0.042 | 0.061 | -0.024 | 0.123 | -0.035 | 0.034 | -0.022 | 0.066
CAMKK2 (UniProt Q96RR4) | 0.022 | 0.024 | -0.044 | -0.009 | 0.154 | 0.037 | -0.043 | 0.277 | -0.017 | 0.058 | 0.374 | 0.617 (active) | 0.014 | 0.211 | 0.114 | -0.093 | 0.145 | 0.072 | -0.008 | 0.045
CDK11B (UniProt P21127) | -0.079 | 0.214 | -0.109 | 0.071 | 0.038 | 0.029 | -0.064 | -0.063 | 0.114 | 0.028 | 0.087 | 0.047 | 0.028 | -0.072 | -0.07 | -0.01 | -0.107 | 0.004 | 0.005 | 0.094
